For 14 compounds, residual activity results are on record in ChEMBL document CHEMBL2218924, “A broad activity screen in support of a chemogenomic map for kinase signalling research and drug discovery” (Biochem J, 2013).

Assay [1] concerns the target Rho-associated protein kinase 2 (Homo sapiens) (UniProt O75116). The settings on record: at 1 µM.
The target is the same in assay [2]. The settings on record: at 10 µM.
In assay [3] the target is Proto-oncogene tyrosine-protein kinase receptor Ret (Homo sapiens) (UniProt P07949). The settings on record: at 1 µM.
Assay [4] shares this target. The settings on record: at 10 µM.
Assay [5] concerns the target Macrophage-stimulating protein receptor (Homo sapiens) (UniProt Q04912). The settings on record: at 1 µM.
Assay [6] shares this target. The settings on record: at 10 µM.
Assay [7] has as its target Proto-oncogene tyrosine-protein kinase ROS (Homo sapiens) (UniProt P08922). To be noted: at 1 µM.
The target is the same in assay [8]. To be noted: at 10 µM.
Assay [9] deals with Ribosomal protein S6 kinase alpha-3 (Homo sapiens) (UniProt P51812). To be noted: at 1 µM.
The target is the same in assay [10]. To be noted: at 10 µM.
Assay [11] deals with Ribosomal protein S6 kinase alpha-2 (Homo sapiens) (UniProt Q15349). The settings on record: at 1 µM.
Assay [12] shares this target. The settings on record: at 10 µM.
Assay [13] concerns the target Ribosomal protein S6 kinase alpha-6 (Homo sapiens) (UniProt Q9UK32). The settings on record: at 1 µM.
For assay [14] the target is unchanged. The settings on record: at 10 µM.
The target in assay [15] is Mitogen-activated protein kinase 14 (Homo sapiens) (UniProt Q16539). The settings on record: at 1 µM.
The target is the same in assay [16]. The settings on record: at 10 µM.
Assay [17] concerns the target T1, Tyrosine-protein kinase receptor TYRO3 (Homo sapiens) (UniProt Q06418).
T1 sequence (whole entry): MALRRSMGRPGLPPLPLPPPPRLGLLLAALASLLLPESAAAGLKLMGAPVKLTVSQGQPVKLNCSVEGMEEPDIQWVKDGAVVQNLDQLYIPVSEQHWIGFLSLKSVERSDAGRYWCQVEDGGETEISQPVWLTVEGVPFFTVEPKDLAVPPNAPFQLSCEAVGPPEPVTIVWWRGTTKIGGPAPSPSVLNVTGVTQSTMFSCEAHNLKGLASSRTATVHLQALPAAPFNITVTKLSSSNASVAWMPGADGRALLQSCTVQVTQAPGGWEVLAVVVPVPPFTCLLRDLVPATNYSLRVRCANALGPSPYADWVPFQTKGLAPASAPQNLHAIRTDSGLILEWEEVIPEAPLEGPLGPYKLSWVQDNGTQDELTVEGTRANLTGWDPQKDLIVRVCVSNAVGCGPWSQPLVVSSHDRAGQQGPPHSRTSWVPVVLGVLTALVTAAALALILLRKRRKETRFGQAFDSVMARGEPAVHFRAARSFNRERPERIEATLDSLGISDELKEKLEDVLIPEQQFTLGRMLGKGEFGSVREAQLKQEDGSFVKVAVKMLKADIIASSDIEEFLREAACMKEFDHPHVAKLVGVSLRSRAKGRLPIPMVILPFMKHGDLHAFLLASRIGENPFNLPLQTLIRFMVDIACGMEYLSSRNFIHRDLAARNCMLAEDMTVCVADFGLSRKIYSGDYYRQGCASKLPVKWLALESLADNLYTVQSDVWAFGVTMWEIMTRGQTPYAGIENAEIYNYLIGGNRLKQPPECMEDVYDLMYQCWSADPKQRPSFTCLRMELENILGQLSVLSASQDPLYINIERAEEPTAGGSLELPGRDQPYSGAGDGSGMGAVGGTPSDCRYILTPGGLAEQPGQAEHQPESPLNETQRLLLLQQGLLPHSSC
To be noted: at 1 µM.

The target in assay [18] is T1, Tyrosine-protein kinase receptor TYRO3 (Homo sapiens). The settings on record: at 10 µM.
Assay [19] deals with Ribosomal protein S6 kinase alpha-1 (Homo sapiens) (UniProt Q15418). The settings on record: at 1 µM.
For assay [20] the target is unchanged. The settings on record: at 10 µM.

Chain of Ribosomal protein S6 kinase alpha-2 (Homo sapiens) (Q15349 whole entry): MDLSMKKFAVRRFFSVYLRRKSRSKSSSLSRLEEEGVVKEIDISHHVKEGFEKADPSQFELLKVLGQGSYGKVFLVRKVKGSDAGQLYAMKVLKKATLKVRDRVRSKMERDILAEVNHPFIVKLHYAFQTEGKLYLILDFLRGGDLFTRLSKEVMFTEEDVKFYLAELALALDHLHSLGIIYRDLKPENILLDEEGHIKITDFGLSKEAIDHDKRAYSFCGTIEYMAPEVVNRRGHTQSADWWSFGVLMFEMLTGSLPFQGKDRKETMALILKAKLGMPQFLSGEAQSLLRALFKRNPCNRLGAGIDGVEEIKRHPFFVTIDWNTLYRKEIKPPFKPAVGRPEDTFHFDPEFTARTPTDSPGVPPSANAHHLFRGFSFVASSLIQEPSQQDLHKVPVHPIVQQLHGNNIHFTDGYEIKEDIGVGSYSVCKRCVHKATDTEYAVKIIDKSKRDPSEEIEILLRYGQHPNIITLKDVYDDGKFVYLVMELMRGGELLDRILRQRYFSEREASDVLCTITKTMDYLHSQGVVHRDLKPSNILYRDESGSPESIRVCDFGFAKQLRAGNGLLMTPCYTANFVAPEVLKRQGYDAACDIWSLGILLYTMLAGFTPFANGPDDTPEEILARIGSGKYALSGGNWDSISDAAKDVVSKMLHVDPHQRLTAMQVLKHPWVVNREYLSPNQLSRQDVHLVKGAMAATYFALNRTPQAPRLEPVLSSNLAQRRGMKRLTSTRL
Chain of Ribosomal protein S6 kinase alpha-6 (Homo sapiens) (Q9UK32 whole entry): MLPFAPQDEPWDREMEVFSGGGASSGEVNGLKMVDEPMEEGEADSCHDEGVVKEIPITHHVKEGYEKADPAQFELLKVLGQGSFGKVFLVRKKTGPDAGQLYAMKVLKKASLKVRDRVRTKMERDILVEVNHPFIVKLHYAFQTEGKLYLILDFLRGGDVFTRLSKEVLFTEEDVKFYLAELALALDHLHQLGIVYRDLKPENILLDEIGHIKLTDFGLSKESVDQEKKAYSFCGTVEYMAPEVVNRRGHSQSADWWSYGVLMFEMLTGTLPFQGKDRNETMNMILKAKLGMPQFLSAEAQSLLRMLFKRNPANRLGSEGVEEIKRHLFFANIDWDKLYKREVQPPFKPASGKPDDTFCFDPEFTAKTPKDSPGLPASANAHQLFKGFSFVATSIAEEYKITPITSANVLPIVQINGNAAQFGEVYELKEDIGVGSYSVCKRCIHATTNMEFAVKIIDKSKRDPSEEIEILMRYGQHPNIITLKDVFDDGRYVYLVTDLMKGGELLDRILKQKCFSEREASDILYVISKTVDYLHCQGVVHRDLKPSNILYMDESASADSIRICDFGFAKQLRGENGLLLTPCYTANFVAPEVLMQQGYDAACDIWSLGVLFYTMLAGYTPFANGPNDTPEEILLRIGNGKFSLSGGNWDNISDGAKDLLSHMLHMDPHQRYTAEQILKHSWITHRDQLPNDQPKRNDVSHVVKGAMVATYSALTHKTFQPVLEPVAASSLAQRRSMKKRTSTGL
Chain of Ribosomal protein S6 kinase alpha-3 (Homo sapiens) (P51812 whole entry): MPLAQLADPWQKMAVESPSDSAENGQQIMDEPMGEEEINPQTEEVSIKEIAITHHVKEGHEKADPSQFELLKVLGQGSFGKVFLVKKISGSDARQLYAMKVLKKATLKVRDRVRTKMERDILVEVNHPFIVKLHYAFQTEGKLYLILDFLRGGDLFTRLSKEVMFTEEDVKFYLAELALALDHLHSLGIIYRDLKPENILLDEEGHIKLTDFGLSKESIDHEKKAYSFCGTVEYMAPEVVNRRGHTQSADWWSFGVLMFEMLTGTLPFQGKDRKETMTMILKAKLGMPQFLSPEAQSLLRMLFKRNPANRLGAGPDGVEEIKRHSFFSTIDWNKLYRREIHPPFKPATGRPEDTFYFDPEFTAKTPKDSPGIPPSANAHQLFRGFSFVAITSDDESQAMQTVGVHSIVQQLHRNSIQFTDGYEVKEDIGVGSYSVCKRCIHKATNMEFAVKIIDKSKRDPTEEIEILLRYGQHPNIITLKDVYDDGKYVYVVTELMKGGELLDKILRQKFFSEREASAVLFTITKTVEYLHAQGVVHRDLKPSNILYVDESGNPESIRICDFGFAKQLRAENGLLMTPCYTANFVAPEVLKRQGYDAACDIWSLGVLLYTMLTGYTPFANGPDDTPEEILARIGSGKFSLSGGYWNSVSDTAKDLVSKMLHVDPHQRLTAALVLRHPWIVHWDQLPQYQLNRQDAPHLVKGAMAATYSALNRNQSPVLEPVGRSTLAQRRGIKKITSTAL
Chain of Ribosomal protein S6 kinase alpha-1 (Homo sapiens) (Q15418 whole entry): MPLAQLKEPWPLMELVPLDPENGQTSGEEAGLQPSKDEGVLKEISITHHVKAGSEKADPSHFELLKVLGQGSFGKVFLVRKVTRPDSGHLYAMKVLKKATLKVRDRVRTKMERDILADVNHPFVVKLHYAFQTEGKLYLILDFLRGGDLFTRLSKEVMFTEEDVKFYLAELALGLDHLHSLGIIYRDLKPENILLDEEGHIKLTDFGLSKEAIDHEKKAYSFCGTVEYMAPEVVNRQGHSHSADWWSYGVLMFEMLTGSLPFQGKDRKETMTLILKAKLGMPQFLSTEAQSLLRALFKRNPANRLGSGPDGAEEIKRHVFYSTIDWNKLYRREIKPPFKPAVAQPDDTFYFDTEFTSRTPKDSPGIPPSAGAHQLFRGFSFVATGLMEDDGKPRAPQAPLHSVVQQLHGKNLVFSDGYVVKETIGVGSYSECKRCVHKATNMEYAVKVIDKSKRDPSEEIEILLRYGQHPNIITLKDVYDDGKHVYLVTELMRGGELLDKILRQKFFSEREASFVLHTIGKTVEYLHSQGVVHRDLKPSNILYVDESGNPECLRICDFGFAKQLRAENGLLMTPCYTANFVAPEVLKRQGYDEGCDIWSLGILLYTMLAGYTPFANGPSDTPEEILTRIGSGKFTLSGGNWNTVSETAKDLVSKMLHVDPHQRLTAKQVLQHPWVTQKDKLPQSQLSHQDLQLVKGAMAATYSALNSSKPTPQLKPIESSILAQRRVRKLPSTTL
Chain of Macrophage-stimulating protein receptor (Homo sapiens) (Q04912 25-304 limits assumed): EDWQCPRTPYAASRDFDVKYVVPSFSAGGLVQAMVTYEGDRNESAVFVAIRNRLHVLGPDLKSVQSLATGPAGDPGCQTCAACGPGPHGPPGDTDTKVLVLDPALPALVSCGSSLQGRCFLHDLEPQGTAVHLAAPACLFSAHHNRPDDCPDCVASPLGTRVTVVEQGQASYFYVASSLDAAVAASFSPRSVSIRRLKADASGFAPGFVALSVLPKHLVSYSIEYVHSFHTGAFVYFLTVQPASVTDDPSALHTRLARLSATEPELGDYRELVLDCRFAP
Chain of Macrophage-stimulating protein receptor (Homo sapiens) (Q04912 310-1400 limits assumed): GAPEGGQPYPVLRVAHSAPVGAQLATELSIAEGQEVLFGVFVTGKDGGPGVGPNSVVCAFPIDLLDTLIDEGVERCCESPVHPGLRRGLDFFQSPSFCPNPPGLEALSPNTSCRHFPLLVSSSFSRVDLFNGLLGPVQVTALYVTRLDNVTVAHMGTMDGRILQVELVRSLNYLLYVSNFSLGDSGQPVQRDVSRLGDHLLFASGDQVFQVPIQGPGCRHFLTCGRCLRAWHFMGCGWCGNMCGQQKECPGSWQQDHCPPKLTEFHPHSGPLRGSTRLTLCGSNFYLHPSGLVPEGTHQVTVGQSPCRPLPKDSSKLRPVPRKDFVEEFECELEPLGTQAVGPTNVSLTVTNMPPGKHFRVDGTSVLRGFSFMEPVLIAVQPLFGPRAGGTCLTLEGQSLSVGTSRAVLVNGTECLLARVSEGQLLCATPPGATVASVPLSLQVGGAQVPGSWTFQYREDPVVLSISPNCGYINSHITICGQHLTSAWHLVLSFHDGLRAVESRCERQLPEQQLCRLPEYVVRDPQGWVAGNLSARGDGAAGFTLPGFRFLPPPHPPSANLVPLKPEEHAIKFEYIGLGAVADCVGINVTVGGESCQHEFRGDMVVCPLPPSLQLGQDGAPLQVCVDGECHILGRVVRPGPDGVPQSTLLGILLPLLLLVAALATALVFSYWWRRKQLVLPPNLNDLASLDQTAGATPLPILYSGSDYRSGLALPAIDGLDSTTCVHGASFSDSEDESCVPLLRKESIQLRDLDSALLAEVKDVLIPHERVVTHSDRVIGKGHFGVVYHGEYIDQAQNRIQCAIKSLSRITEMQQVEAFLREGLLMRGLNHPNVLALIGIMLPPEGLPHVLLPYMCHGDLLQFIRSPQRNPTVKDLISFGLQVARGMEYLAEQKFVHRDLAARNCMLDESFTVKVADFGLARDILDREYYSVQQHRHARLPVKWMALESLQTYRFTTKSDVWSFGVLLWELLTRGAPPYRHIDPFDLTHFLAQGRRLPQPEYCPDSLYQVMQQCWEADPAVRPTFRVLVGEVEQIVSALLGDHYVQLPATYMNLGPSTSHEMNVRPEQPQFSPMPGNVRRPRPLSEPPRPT
Chain of Mitogen-activated protein kinase 14 (Homo sapiens) (Q16539 whole entry): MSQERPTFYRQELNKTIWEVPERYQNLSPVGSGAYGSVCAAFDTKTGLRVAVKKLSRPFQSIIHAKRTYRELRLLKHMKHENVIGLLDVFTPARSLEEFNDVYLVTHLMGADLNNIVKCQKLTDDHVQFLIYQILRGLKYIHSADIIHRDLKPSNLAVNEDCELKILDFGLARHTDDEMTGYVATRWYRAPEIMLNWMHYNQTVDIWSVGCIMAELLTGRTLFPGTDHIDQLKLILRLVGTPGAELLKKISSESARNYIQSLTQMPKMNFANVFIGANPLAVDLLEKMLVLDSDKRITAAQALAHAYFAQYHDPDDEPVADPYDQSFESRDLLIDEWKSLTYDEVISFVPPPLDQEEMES

For `Cn1sc(=O)n(Cc2ccccc2)c1=O`, the residual activity was determined as 91% in assay [1]; 83% in assay [2]; 94% in assay [3]; 94% in assay [4]; 81% in assay [5]; 75% in assay [6]. Also, the residual activity came out at 79% in [7]; 80% in assay [8]; 49% in [9]; 65% in assay [10]; 99% in assay [11]; 97% in [12]. Further, the residual activity is 95% in assay [13], 93% in [14], 87% in [15] and 87% in [16].
Turning to `O=c1cc(N2CCOCC2)oc2c1ccc1ccccc12`, the residual activity amounted to 99% in assay [1]; 67% in assay [2]; 99% in [3]; 107% in assay [4]; 98% in [5]; 75% in assay [6]. The residual activity in assay [7] came out at 100%; in assay [8], 99%; in assay [17], 87%; in assay [18], 93%; in assay [19] it was 108%; in assay [20], 97%. In addition, the residual activity in assay [9] was 57%; in assay [10] it was 46%; in assay [11] it was 109%; in [12] it was 99%; in assay [13] it was 110%; in [14], 101%. In addition, the figures for the residual activity in assay [15] and in assay [16] were 100% and 92%, respectively.
As for `c1ccc(-c2cnc(Nc3ccc(OCCN4CCCC4)cc3)s2)cc1`, the residual activity in assay [1] worked out at 110%; in assay [2] it was 81%; in assay [4], 37%; in assay [8] it was 80%; in assay [19], 121%; in assay [20], 66%. In addition, the residual activity in assay [9] worked out at 56%; in [10], 36%; in assay [13], 72%; in assay [14] it was 58%.
As for `O=C(NC(NC(=S)Nc1ccc(F)c([N+](=O)[O-])c1)C(Cl)(Cl)Cl)C(c1ccccc1)c1ccccc1` (stereo not drawn), the residual activity in [1] stood at 99%; in assay [2], 102%; in assay [5], 88%; in [6] it was 93%; in assay [7] it was 103%; in assay [8] it was 94%. For the same compound, the figures for the residual activity in assay [13] and in assay [14] were 80% and 94%, respectively.
With `O=c1cc(N2CCOCC2)oc2c(-c3ccccc3)cccc12`, the residual activity in assay [1] turned out to be 100%; in assay [2] it was 73%; in assay [5], 64%; in assay [6], 65%; in assay [19], 138%; in assay [9], 69%. In assay [10], the residual activity was found to be 55%.
With `CCCCc1c(-c2ccc(O)cc2)[nH]c2nccnc12`, the residual activity in [1] was 96%; in assay [2], 94%; in assay [3], 45%; in assay [4], 48%; in assay [7] it was 93%; in assay [8] it was 82%. Further, the residual activity in [17] stood at 100%; in assay [18], 99%; in [9], 42%; in assay [10], 29%; in assay [11] it was 68%; in assay [12], 44%. The residual activity came to 86% in assay [13], 84% in assay [14], 100% in [15] and 88% in assay [16].
Consider `NC(=O)c1cccc(-c2cc(Nc3ccc(OC(F)(F)F)cc3)ncn2)c1`, for which the residual activity in assay [1] was found to be 125%; in assay [2], 94%; in [4], 87%; in [20], 94%; in [9] it was 57%; in [10] it was 40%.
In the case of `O=C(CCCc1ccc(-c2ccccc2F)cc1)Nc1ccc(O)cc1`, the residual activity in [1] came out at 106%; in assay [2], 96%; in assay [3] it was 91%; in assay [4] it was 86%; in assay [5], 85%; in [6] it was 92%. Further, the residual activity in [7] turned out to be 103%; in [8] it was 100%; in [17] it was 102%; in assay [18] it was 102%; in assay [19], 90%; in assay [20], 89%. The residual activity in assay [9] was 111%; in assay [10], 129%; in [11], 97%; in assay [12], 86%; in [13], 104%; in assay [14], 96%. Further, the residual activity in assay [15] worked out at 91%; in assay [16], 59%.
With `CCCC(=O)Oc1ccc2[nH]c(C(=O)c3cc4ccccc4[nH]3)cc2c1`, the residual activity came out at 93% in [1]; 83% in assay [2]; 94% in assay [3]; 102% in [5]; 74% in assay [6]; 86% in assay [7]. Further, the residual activity in assay [8] worked out at 90%; in assay [17], 92%; in [18], 98%; in assay [19], 129%; in [20], 99%; in [9], 122%. The residual activity was 93% in [10]; 102% in assay [11]; 90% in [12]; 79% in [15]; 81% in assay [16].
Regarding `O=C1C(Cl)=C(N2C(=O)CCC2=O)C(=O)c2ccccc21`, the residual activity in assay [1] was determined as 45%; in assay [2], 16%; in assay [3], 102%; in [4], 86%; in [5] it was 92%; in [6], 81%. In addition, the residual activity in assay [7] worked out at 101%; in assay [8], 97%; in assay [19], 120%; in [20], 131%; in assay [9], 73%; in assay [10], 75%. The residual activity in [13] was found to be 92%; in assay [14], 99%; in [15], 86%; in [16], 92%.
For `O=C1Nc2ccc(Cl)cc2/C1=C/c1cc(Cl)c(O)c(Cl)c1`, the residual activity in assay [1] turned out to be 96%; in assay [2] it was 65%; in assay [3] it was 91%; in assay [4] it was 77%; in assay [5], 61%; in assay [6] it was 57%. Also, the residual activity stood at 92% in assay [7]; 90% in [8]; 71% in [17]; 57% in [18]; 94% in assay [19]; 29% in [20]. The residual activity in assay [9] was 68%; in assay [10], 20%; in assay [11] it was 88%; in assay [12], 36%; in assay [13] it was 77%; in assay [14] it was 55%. Besides, the figures for the residual activity in assay [15] and in [16] were 54% and 10%, respectively.
Consider `CC(C)(C)n1nc(Cc2cccc3ccccc23)c2c(N)ncnc21`, for which the residual activity amounted to 104% in assay [1]; 77% in assay [2]; 11% in [3]; 1% in assay [4]; 110% in [5]; 77% in [6]. Also, the residual activity in [7] turned out to be 96%; in assay [8], 94%; in assay [17], 87%; in assay [18], 73%; in assay [19] it was 107%; in [20] it was 65%. In addition, the residual activity was 112% in assay [9]; 80% in assay [10]; 99% in [11]; 85% in [12]; 113% in [13]; 77% in [14]. Moreover, the residual activity in assay [15] was found to be 41%; in [16] it was 7%.
`CCN1/C(=C/C(C)=O)Sc2ccc(OC)cc21`: the residual activity worked out at 78% in [1], 73% in assay [2], 77% in assay [11] and 57% in [12].
`O=C(c1cc2cc(O)ccc2[nH]1)c1cc2cc(O)ccc2[nH]1`: the residual activity came to 67% in assay [1]; 24% in [2]; 8% in assay [3]; 0% in assay [4]; 80% in [5]; 33% in assay [6]. For the same compound, the residual activity in assay [17] stood at 39%; in assay [18], 2%; in [19] it was 40%; in [20] it was 9%; in assay [9], 30%; in assay [10] it was 4%. For the same compound, the residual activity in [11] was found to be 13%; in assay [12] it was 2%; in [13], 26%; in assay [14], 10%; in assay [15] it was 75%; in assay [16] it was 73%.
